Compounds with a hit are over-represented: about 3.7% of the library has one in this group of screens.
HTT prom inh: inhibits huntingtin promoter activity. HEK293 HTT promoter firefly luciferase reporter, 24 h. Potency, µM (highest dose often 57.5 µM), actives largely listed as inhibitors. 0.93% of 48,000 active. AID 1508623; also: nearly all actives have a fitted effect of over 50% in size
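Luminescence was read after Dual-Glo reagent and a 10 min room-temperature incubation. Values were normalized to vehicle (0% activity) and zero RLU (-100% activity). Reporter HEK293 cells had been exposed to compounds (up to 57.5 uM final) for 24 h.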
DRV1 agonist: agonists of human resolvin D1 receptor DRV1 (GPR32); O75388; CHO-K1 GPR32 beta-arrestin PathHunter luminescence, 90 min; zero percent set by DMSO-only wells; activation, % at 76.9 µM; 2.5% of 48,000 active; AID 1346428;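 active = activation of at least 60% and not above a set upper limit, about 1 call in 100 departs from these limits; inconclusive = activation of 40% to 60%, or above that upper limit; inactive = activation under 40%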
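Luminescent readout of beta-Gal complementation quantifies ligand-induced beta-arrestin association with GPR32 in CHO-K1 cells; 90 min compound incubation at 37 °C, detection 1 h at room temperature.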
GALK inhibitor: inhibits human galactokinase; recombinant GALK, Kinase-Glo ATP luminescence, 1 h; P51570; 44,000 tested, under 10 active; Potency, µM (series often up to 57.5 µM), usual class: inhibitors
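Luminescent ATP-depletion readout (Kinase-Glo Plus, 10 min) after 1 h RT reaction of 5 nM GALK, 35 uM ATP, 100 uM galactose, pH 8.0 HEPES buffer. Decreased kinase activity scored as inhibition.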
TSG101-PTAP inh: blocks PTAP binding to human TSG101, validation; AID 1347069; Fluorescence polarization, FITC-PTAP peptide/Tsg101, 20 min; 44,000 tested, under 10 active; Potency, µM (series often up to 115 µM), most hits filed as inhibitors
Target sequence (Q99816 whole entry, looked up): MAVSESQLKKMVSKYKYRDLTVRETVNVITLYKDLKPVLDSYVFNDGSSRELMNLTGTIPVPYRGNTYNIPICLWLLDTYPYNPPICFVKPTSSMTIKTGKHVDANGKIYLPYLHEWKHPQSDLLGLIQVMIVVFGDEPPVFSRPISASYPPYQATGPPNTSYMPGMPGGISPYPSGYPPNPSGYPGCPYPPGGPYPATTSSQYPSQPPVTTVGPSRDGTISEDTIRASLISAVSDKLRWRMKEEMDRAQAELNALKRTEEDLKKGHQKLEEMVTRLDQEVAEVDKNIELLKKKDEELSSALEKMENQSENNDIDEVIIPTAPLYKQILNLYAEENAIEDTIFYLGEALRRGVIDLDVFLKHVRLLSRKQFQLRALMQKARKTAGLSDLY
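Read-out is FITC fluorescence polarization. Compounds were added to Tsg101 binding domain (10 uM final), then FITC-PTAP peptide (50 nM final), 20 min at r.t. Total S+P intensity flags fluorescent compounds.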
B2AR arrestin ag: agonists recruiting beta-arrestin to human beta2-adrenergic receptor; P07550; HTLA Tango cells, beta-arrestin recruitment, luciferase luminescence, 18 h; Potency, µM (doses to about 46.1 µM), usual class: activators; 44,000 tested, under 10 active; AID 1347077
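Ligand-induced beta-arrestin recruitment to recombinant beta2-AR is measured via a tTA-driven luciferase reporter in Tango cells after 18 hr compound exposure at 37 degrees C. Concentrations span up to 46 microM.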
HTT-AS promoter: HTT-AS promoter activation; 0.24% of 48,000 active; HEK293 HTT-AS promoter firefly luciferase reporter, 24 h; response scale: percent change from vehicle, -100% = no light; Potency, µM (highest dose often 57.5 µM), actives largely listed as activators; also: nearly all actives have a fitted effect of over 55% in size
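HEK293 Fluc reporter, 2,500 cells/well, 24 h pre-culture; cpds up to 57.5 uM final, 24 h 37 degrees C; Dual-Glo, 10 min RT; normalized vehicle = 0%, zero RLU = -100%.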
Of the large screens only hits and unclear results are named; the others gave an inactive call. Unless noted, calls follow the shape of the dose curve; as a rule, active = well fitted curve in the direction sought with a large enough effect; inconclusive = small, poorly fitted or top-dose-only effect, or another doubt; inactive = no such curve, though single readings can be large; an effect the other way counts as inactive or inconclusive.

CCCn1c(=O)c2[nH]c(C34CC5CC3C[C@@H](C5)C4)nc2n(CCC)c1=O	none (no result: DRV1 agonist, GALK inhibitor, TSG101-PTAP inh, B2AR arrestin ag)
CCN(C(=O)CSc1nc(-c2ccccc2)no1)c1cccc(C)c1	HTT prom inh 3.2µM, DRV1 agonist inconclusive
NS(=O)(=O)c1ccc(CCNc2nccn(-c3cccc(C(F)(F)F)c3)c2=O)cc1	HTT prom inh inconclusive, DRV1 agonist 63.1
Cc1onc(-c2c(Cl)cccc2Cl)c1C(=O)Cl	none (no result: GALK inhibitor, TSG101-PTAP inh, B2AR arrestin ag)
CC(=O)Nc1ccc(NC(=O)C2Cc3ccccc3N2C(=O)c2ccccc2)cc1 (stereo not drawn)	DRV1 agonist 100.1
CSc1cccc(N2C(=O)N(CC(=O)NCc3ccccc3Cl)c3ccccc3S2(=O)=O)c1	DRV1 agonist 67
CC1=C(C(=O)OCC2CCCCC2)C(c2cccc(Cl)c2Cl)CC(=O)N1 (stereo not drawn)	none
O=C(C=Cc1ccc(/C=C/C(=O)Nc2ccc(C3=NCCN3)cc2)cc1)Nc1ccc(C2=NCCN2)cc1	none (no result: DRV1 agonist, GALK inhibitor, TSG101-PTAP inh, B2AR arrestin ag)
Cc1ccc(C(C)C)c(O)c1	none (no result: GALK inhibitor, TSG101-PTAP inh, B2AR arrestin ag)
Cc1ccc(-c2noc(CCCC(=O)NCc3ccco3)n2)cc1	HTT prom inh 3.55µM
Cc1ccc(-n2nc(C(=O)N3CCN(c4cccc(C(F)(F)F)c4)CC3)c(=O)n(C)c2=O)cc1	HTT prom inh 32µM
CC(C)c1ccc(NC(=O)N2CCN(c3ccc(Cl)c(Cl)c3)CC2)cc1	HTT prom inh 31.6µM
CCNC(=O)Nc1ccc2ncc(Nc3ccc(C)cc3)nc2n1	none (no result: DRV1 agonist, GALK inhibitor, TSG101-PTAP inh, B2AR arrestin ag)
CCOc1ccccc1NC(=O)c1c(NC(=O)c2ccncc2)sc2c1CCC(C(C)(C)C)C2 (stereo not drawn)	DRV1 agonist 113.1
Cc1ccc(NC(=O)N2CCN(c3ccc(Cl)c(Cl)c3)CC2)cc1	HTT prom inh inconclusive
CCN1CCOC(=O)C1CC(=O)Nc1cc(C)ccc1OC (stereo not drawn)	none
O=C(COc1ccc2oc3c(c2c1)CCCC3)Nc1ccc(Br)cc1	none
CC(C)N(CCCNC(=O)Nc1ccc(C(C)(C)C)cc1)C[C@H]1O[C@@H](n2cc(Br)c3c(N)ncnc32)[C@H](O)[C@H]1O	HTT prom inh inconclusive (no result: DRV1 agonist, GALK inhibitor, TSG101-PTAP inh, B2AR arrestin ag)
COc1cccc2c1C(=O)c1c(O)c3c(c(O)c1C2=O)C[C@@](O)(C(=O)CO)C[C@H]3O[C@H]1C[C@H](N)[C@H](O)[C@H](C)O1	HTT prom inh inconclusive (no result: DRV1 agonist, GALK inhibitor, TSG101-PTAP inh, B2AR arrestin ag)
O=C(NCCn1cc(SCc2ccc(F)cc2)c2ccccc21)c1cccs1	HTT prom inh 28.2µM
C[C@]1(CO)CN(c2cc(C(=O)Nc3ccc4c(c3)-c3c(c(C(N)=O)nn3-c3ccc(F)cc3)CC4)c(Cl)cn2)C[C@@]1(C)CO	HTT prom inh inconclusive (no result: DRV1 agonist, GALK inhibitor, TSG101-PTAP inh, B2AR arrestin ag)
Cc1ccn(-c2ccc(-c3ncco3)cc2)c(=O)c1-c1ccc2nc(N)ncc2c1	none (no result: DRV1 agonist, GALK inhibitor, TSG101-PTAP inh, B2AR arrestin ag)
COc1ccc(CCNC(=O)CSc2cn(CCNC(=O)c3ccccc3F)c3ccccc23)cc1OC	DRV1 agonist 80
COc1cccc2cc(C(=O)NCCc3c(C)[nH]c4ccc(F)cc34)c(=O)oc12	none
Cc1ccccc1C(=O)Nc1sc2c(c1C(=O)O)CCC(C(C)(C)C)C2 (stereo not drawn)	HTT prom inh 2.82µM
Cc1ccc(CSc2cn(CCNC(=O)c3cccs3)c3ccccc23)cc1	HTT prom inh inconclusive
CC1(c2ccc(Cl)cc2)CC(C)(C)N(C(=O)c2ccccc2)c2ccccc21 (stereo not drawn)	HTT prom inh 25.1µM
COc1ccc(N2CCN(C(=O)c3oc4ccccc4c3NC(=O)c3ccccc3OC)CC2)cc1	HTT prom inh inconclusive
Cc1ccc(CCNC(=O)CN(c2ccc(C)cc2)S(=O)(=O)N(C)C)cc1	none
CCN1CCOC(=O)C1CC(=O)Nc1ccc(Br)cc1 (stereo not drawn)	DRV1 agonist 74
CCc1ccccc1NC(=O)c1c(NC(=O)c2ccccc2)sc2c1CCCC2	none
CCSc1nn(CC(=O)Nc2cccc(CC)c2)c(N)c1S(=O)(=O)c1ccccc1	HTT prom inh inconclusive, DRV1 agonist 93.6
